L3MBTL1 block: qHTS Assay for the Inhibitors of L3MBTL1 | AlphaScreen L3MBTL1–H3K9me1 peptide binding | Potency, µM (highest dose often 57.1 µM), for inactives: at the top dose activity, negative = inhibition, hits mostly inhibitors | 230,000 compounds, 0.66% hits; also: % is scaled to controls: 0 for no effect and ±100 for the full control effect; nearly all actives have a fitted effect of over 60% in size
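Read-out is AlphaScreen signal from streptavidin donor and nickel chelate acceptor beads (10 ug/mL final each) bridging L3MBTL1 (50 nM) and biotinylated K9-monomethylated H3(1-15) peptide (75 nM), after 30 min compound exposure at room temperature.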
JMJD2A Tudor: qHTS Assay for Inhibitors of JMJD2A-Tudor Domain | Lysine-specific demethylase 4A (Homo sapiens), O75164 | AlphaScreen JMJD2A-Tudor / H3K4me3 peptide binding | Potency, µM (top dose mostly 114 µM), without a hit: top-dose activity change, negative = inhibition, usual class: inhibitors | 390,000 compounds, 4.4% hits; also: % is scaled to controls: 0 for no effect and ±100 for the full control effect; nearly all actives have a fitted effect of over 50% in size
BAZ2B inh: qHTS Assay for Inhibitors of BAZ2B; AlphaScreen BAZ2B-H3K14Ac peptide displacement; AID 504333, 2011; Potency, µM (top dose mostly 114 µM), for inactives: at the top dose activity change, negative = inhibition, usual class: inhibitors; 360,000 compounds, 4.4% hits; also: % is scaled to controls: 0 for no effect and ±100 for the full control effect; nearly all actives have a fitted effect of over 60% in size
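AlphaScreen displacement of biotin-H3(5-23)K14Ac peptide (50 nM final) from BAZ2B (50 nM final) in PBS pH 7.4, 0.01% Tween-20; complex preformed 30 min RT, then compounds (top 110 uM) 30 min RT, beads 20 min dark.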
HP1b chromo inh: HTS for Inhibitors of HP1-beta Chromodomain Interactions with Methylated Histone Tails | Chromobox protein homolog 1 (Homo sapiens), P83916 | AlphaScreen HP1-beta / biotin-H3K9me3 peptide binding | Potency, µM (highest dose often 114 µM), inactives show at the top dose activity change, negative = inhibition, hits mostly inhibitors | 390,000 compounds, 0.56% hits; also: nearly all actives have a fitted effect of over 70% in size
Target sequence (P83916 whole entry, looked up): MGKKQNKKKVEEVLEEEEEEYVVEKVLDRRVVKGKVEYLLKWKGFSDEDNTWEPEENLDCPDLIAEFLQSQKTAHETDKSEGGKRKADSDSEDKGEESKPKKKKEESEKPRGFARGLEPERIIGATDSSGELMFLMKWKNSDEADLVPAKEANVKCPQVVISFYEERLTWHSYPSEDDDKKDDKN
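Compound inhibition of the preformed complex between 50 nM HP1-beta and 50 nM biotinylated H3K9me3 peptide was read by AlphaScreen. Buffer was PBS pH 7.4 with 0.01% Tween-20. Incubations ran 30 min at room temperature, with 10 ug/mL donor/acceptor beads.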
G9a block: qHTS Assay for Inhibitors of Histone Lysine Methyltransferase G9a. G9a H3K9 monomethylation, AlphaScreen, 2 h. Histone-lysine N-methyltransferase EHMT2 (Homo sapiens), Q96KQ7. 350,000 compounds, 8.8% hits. Potency, µM (top dose mostly 102 µM), inactives show top-dose activity, negative = inhibition, most hits filed as inhibitors; also: % is scaled to controls: 0 for no effect and ±100 for the full control effect; nearly all actives have a fitted effect of over 75% in size
Target sequence (Q96KQ7 913-1193 limits assumed): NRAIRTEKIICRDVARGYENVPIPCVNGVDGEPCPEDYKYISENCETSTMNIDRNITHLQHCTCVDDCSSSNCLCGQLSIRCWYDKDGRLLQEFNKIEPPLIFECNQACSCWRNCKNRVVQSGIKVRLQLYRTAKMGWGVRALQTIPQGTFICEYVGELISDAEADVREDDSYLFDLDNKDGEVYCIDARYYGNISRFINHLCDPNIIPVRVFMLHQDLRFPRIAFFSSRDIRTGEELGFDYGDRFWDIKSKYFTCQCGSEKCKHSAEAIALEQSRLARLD
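Methyltransferase reactions run at room temperature for 2 h (20 nM enzyme, 500 nM biotin-H3K9 peptide, 20 uM SAM) after a 15 min compound preincubation; product detected by AlphaScreen beads and anti-H3K9me1 antibody.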
Starred values were filed as active, the others as inactive; u = inconclusive; x = no result shown; [ ] = remark or other dose. Hits are enriched below; roughly 11% of the tested compounds scored in any of these assays. Calls follow the shape of the dose curve; as a rule, active = well fitted inhibition curve with a large enough effect; inconclusive = small, poorly fitted or top-dose-only effect; inactive = no such curve, though single readings can be large or run the other way. Potency is read from the fitted curve at half-maximal effect.

SMILES	L3MBTL1 block	JMJD2A Tudor	BAZ2B inh	HP1b chromo inh	G9a block
Cc1ccc2nc(-c3ccncc3)c(Nc3ccccc3C)n2c1	x	-17.5%	-11.4%	19.8%	10.4%[59 µM]
O=C1c2ccccc2C(=O)N1c1cccc2ncccc12	x	89.1µM*	x	x	x
CN(C)c1ccc(/C=C(/NC(=O)c2ccccc2)C(=O)N2CCCC2)cc1	x	-6.0%	-16.7%	13.7%	10µM*
Cc1cc(-c2ccccc2)nnc1NCCN1CCOCC1	7.7%	79.4µM*	u	42.0%	-29.0%[2.33 µM]
O=[N+]([O-])c1ccc(/C=N/NS(=O)(=O)c2ccc(Cl)cc2)o1	9.5%	u	-38.1%	24.0%	3.55µM*
Cc1cccc(NC(=S)NC(=O)/C=C/c2ccco2)c1	-27.3%	u	44.7µM*	u	25.1µM*
NS(=O)(=O)c1cccnc1Nc1cccc(C(F)(F)F)c1	x	7.0%	2.9%	1.9%	0.7%[59 µM]
Cc1ccccc1OCC(=O)Nc1ccc(C(=O)Nc2ccccc2C(=O)O)cc1	x	-6.2%	-18.0%	-18.9%	14.3%
COc1ccccc1-c1nc2s/c(=C\c3cccs3)c(=O)n2n1	x	-5.3%[11.4 µM]	-32.8%	-37.7%	2.82µM*
Cc1ccc(NC(=O)c2cc(S(=O)(=O)NC3CCCCCC3)ccc2F)cc1F	x	-13.8%	3.6%	22.4%	10.2%[59 µM]
COc1cc(C(N)=O)ccc1OCc1ccccc1	x	-16.1%	-16.3%	61.1%	-0.4%[59 µM]
CCCCCCc1ccc(C(=O)CCN(C)C)cc1	x	6.2%	x	x	x
Cc1ccc(S(=O)(=O)Nc2nc(C)c(C(=O)NN)s2)cc1	4.1%	-1.1%	-15.7%	19.8%	x
O=C(COC(=O)Cc1ccc(Cl)cc1)Nc1ccc2[nH]c(=O)[nH]c2c1	28.1%	-9.0%	u	14.9%	50.1µM*
O=C(Nc1n[nH]c(=S)s1)c1ccco1	-14.5%	3.55µM*	u	u	1.41µM*
Cc1ccc(CNC(=O)CCC(=O)N2CC3CCCN3c3ccccc32)cc1 (stereo unspecified)	x	u	u	6.2%	-28.7%[59 µM]
CCC(CC)c1nnc(NC(=O)CN2C(=O)c3ccccc3C2=O)s1	5.6%	-1.4%	-16.2%	7.4%	44.7µM*
Cc1ccc(S(=O)(=O)Nc2ccc(-c3cn4ccc(C)cc4n3)cc2)cc1	-3.9%	u	-10.2%	2.2%	44.7µM*
CC[n+]1ccccc1/C=C1\Sc2ccc(C)cc2N1C	x	u	u	49.3%	43.4%[0.501 µM]
CCc1nnc(NC(=O)Cc2c[nH]c3ccccc23)s1	x	-7.5%	-19.6%	18.8%	44.7µM*
COc1cccc(C(=O)N2CCN(Cc3ccco3)CC2)c1OC	2.6%	u	-36.8%	u	-0.3%[59 µM]
COc1ccc(OC)c(NC2=C(Cl)C(=O)N(Cc3ccccc3)C2=O)c1	u	14.1µM*	22.4µM*	u	-114.8%[59 µM]
CCOc1ccc(NC(=O)Cc2ccccc2)c([N+](=O)[O-])c1	5.01µM*	-18.8%[57.1 µM]	u	2.8%	-15.8%[59 µM]
CCn1c(CSc2nc3ccccc3[nH]2)nc2cc(C(=O)O)ccc21	x	u	u	4.6%	-44.9%[12.7 µM]
NC(=O)C1CCN(c2ncnc3c2c(-c2ccccc2)cn3-c2ccccc2)CC1	x	u	u	48.3%	50.1µM*
SMILES	L3MBTL1 block	JMJD2A Tudor	BAZ2B inh	HP1b chromo inh	G9a block
Cn1c(N)c(C(=O)COC(=O)Cc2ccc(Cl)c(Cl)c2)c(=O)n(C)c1=O	3.6%	89.1µM*	x	25.9%	x
COc1ccc(OC)c(N/C(C)=C/C(=O)c2ccncc2)c1	-0.4%	u	u	-5.2%	39.8µM*
COc1ccc(CC(=O)OCC(=O)c2c(N)n(C)c(=O)n(C)c2=O)cc1OC	39.0%	-14.9%	48.5%	27.1%	44.8%[2.33 µM]
NC(=O)[C@@H]1CCCN1	x	x	x	x	13.6%[59 µM]
O=C(COc1coc(CN2CCc3ccccc3C2)cc1=O)Nc1ccc(Cl)cc1	-7.8%	-26.0%	-18.1%	28.8%	-10.1%[0.501 µM]
COc1ccc(CNC(=O)c2ccc3c(c2)N(Cc2c(F)cccc2Cl)C(=O)CS3)cc1	x	-2.0%	4.0%	60.3%	0.8%[59 µM]
CCOC(=O)c1c(S(=O)(=O)NCC(=O)N(C)Cc2ccccc2)c(C)n(C)c1C	x	-21.7%	-9.8%	4.1%	-7.0%[59 µM]
COc1ccccc1CNC(=O)C1CCN(C2=NS(=O)(=O)C(c3ccc(C)c(C)c3)=C2C)CC1	x	56.2µM*	3.4%	37.7%	-2.6%[59 µM]
O=C(OCc1cc2ccccc2[nH]c1=O)c1cccs1	6.9%	-2.9%	7.8%	37.4%	20µM*
Cc1nn(CC(=O)N2CCc3ccccc3C2)c(C)c1Cl	x	0.8%	-3.3%	41.6%	x
Cc1ccc(N2C(=O)CC(NCC3CCCO3)C2=O)cc1 (stereo unspecified)	1.9%	-7.2%	-14.6%	51.6%	-27.8%
O=C(CN1CCCCCC1)N/N=C/c1cccc(Cl)c1	4.7%	79.4µM*	50.1µM*	4.0%	u
COCCn1c(C)cc(O)c(C(c2ccccc2OC)N2CCN(c3ccccc3)CC2)c1=O (stereo unspecified)	x	-1.3%	10.6%	41.4%[57 µM]	u
CCC1Sc2ccc(S(=O)(=O)CCC(=O)Nc3ccccc3Br)cc2NC1=O (stereo unspecified)	x	-8.2%	-18.7%	41.7%	5.5%[59 µM]
COc1ccc(CCn2c3c(c(=O)[nH]c2=S)CN(CC(C)C)CN3)cc1OC	x	-4.8%	x	34.9%	x
COc1ccc(CNC(=O)CSCc2ccc(C)cc2)c(OC)c1	x	-3.4%	6.1%	57.6%	-2.4%[59 µM]
O=C(CSc1nc2nn(-c3ccccc3)c(=O)c-2c2n1CCCCC2)c1ccc(O)c(O)c1	8.91µM*	11.2µM*	10µM*	28.2µM*	-40.1%[2.33 µM]
CC(OC(=O)CCCN=C1NS(=O)(=O)c2ccccc21)C(=O)N(C)c1ccccc1 (stereo unspecified)	-1.0%	0.0%	12.6%	26.9%	39.8µM*

Screening results deposited in PubChem by National Center for Advancing Translational Sciences (NCATS).
